Assay outcomes (PubChem)
SMN2 splice enh – SMN2 splice variant enhancement; HEK293 SMN2-luciferase splicing reporter, luminescence, 30-36 h; Potency, µM (doses to about 46.1 µM), for inactives: at the top dose activity change, positive = activation, hits mostly activators; hit rate 2.8% among 210,000; AID 1458; note: % of control where 0% means no effect; nearly all actives have a fitted effect of over 55% in size
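qHTS luciferase splicing reporter: luminescence rises when SMN2 exon 7 is included in transfected HEK293 cells. Compound exposure lasted 30-36 h at 37C, with 4.5 mM final sodium butyrate as control, followed by a ONE-Glo read.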
KinaseGlo FLuc – counter-screen: inhibitors of Kinase-Glo firefly luciferase | Kinase-Glo luciferase, ATP luminescence, 8 min | hit rate 0.28% among 200,000 | AID 1379 | Potency, µM (highest dose often 38.3 µM), for the others: at the top dose activity change, negative = inhibition, usual class: inhibitors | Q27757; note: % is set by controls: 0 for no effect and ±100 for the full control effect; nearly all actives have a fitted effect of over 60% in size
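Substrate mix (final 50 mM imidazole pH 7.2, 50 mM KCl, 7 mM MgCl2, 10 uM ATP, 0.01% Tween 20, 0.05% BSA) plus pin-tool compound, then Kinase-Glo detection mix; 8 min ambient, luminescence read.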
NPC1 prom act – NPC1 promoter activation; Huh7 NPC1 promoter luciferase reporter, 24 h; Potency, µM (titrated, usually from 9.22 µM), without a hit: at the highest dose activation, hits mostly activators; hit rate 2.4% among 320,000; AID 485313; note: % of control where 0% means no effect; nearly all actives have a fitted effect of over 60% in size
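Luminescence from an NPC1 promoter-driven luciferase reporter in stably transfected Huh7 cells was measured after 24 h compound treatment at 37 °C, followed by 10 min ambient incubation with luciferase detection reagent.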
FLuc counter – firefly luciferase modulation, counter-screen for miR-21 project; AID 588342; Potency, µM (titrated, usually from 57.5 µM), for inactives: top-dose activity change, negative = inhibition, actives largely listed as inhibitors; purified FLuc, Km substrates, luminescence inhibition; hit rate 6.9% among 360,000;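 note: plate controls were vehicle for no effect and reference inhibitor for full effect; nearly all actives have a fitted effect of over 55% in size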
Target sequence (P08659 whole entry, looked up): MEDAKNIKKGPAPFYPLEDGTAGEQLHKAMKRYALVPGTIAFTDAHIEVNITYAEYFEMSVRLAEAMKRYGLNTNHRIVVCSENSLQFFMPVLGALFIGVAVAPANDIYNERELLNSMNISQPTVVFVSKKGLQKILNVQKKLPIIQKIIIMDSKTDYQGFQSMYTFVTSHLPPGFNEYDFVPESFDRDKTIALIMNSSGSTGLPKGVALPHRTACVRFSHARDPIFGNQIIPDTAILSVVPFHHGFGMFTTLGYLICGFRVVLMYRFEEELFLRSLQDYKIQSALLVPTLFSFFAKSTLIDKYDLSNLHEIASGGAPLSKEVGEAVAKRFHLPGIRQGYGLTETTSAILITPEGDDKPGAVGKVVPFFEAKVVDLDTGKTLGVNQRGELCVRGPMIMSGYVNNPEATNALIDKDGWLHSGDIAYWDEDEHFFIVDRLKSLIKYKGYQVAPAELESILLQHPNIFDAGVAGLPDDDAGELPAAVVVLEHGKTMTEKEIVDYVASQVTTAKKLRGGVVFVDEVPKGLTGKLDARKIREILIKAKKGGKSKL
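Biochemical qHTS of compounds, final roughly 60 µM downward over six points, against 10 nM purified firefly luciferase using Km concentrations of substrates (10 uM D-luciferin, 10 uM ATP) in Tris acetate pH 7.5 buffer; luminescence output.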
Rab9 promoter act – activators of Rab9 promoter. Huh7 Rab9 promoter-luciferase reporter, luminescence, 24 h. Potency, µM (top dose mostly 9.22 µM), without a hit: at the highest dose activation, negative = inhibition, most hits filed as activators. hit rate 2.8% among 320,000; note: % of control where 0% means no effect; nearly all actives have a fitted effect of over 60% in size
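Luminescence from Amplite-detected luciferase (10 minutes, ambient) reports Rab9 promoter activation. Before that, stable Rab9-luciferase Huh7 cells (1500/well, reduced-serum OP-MEM I plus 10% FBS) were exposed to compound for 24 hours at 37C.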
Numbers without * were called inactive; ? = inconclusive; . = no result shown; ! = not confirmed by another sample; [ ] = remark or other dose. Shown are actives, neighbours in structure and some others; about 7.3% of the full set was active somewhere. Calls come from the whole dose curve; as a rule, active = well fitted curve in the direction sought with a large enough effect; inconclusive = small, poorly fitted or top-dose-only effect, or another doubt; inactive = no such curve, though single readings can be large; an effect the other way counts as inactive or inconclusive. Potency is the fitted concentration of half-maximal effect.

SMILES	SMN2 splice enh	KinaseGlo FLuc	NPC1 prom act	FLuc counter	Rab9 promoter act
NCCNS(=O)(=O)c1ccc(N)cc1	-8.5%[9.22 µM]	0.0%[7.66 µM]	.	.	.
CCC(C)Sc1oc(-c2ccco2)nc1S(=O)(=O)c1ccc(Cl)cc1 (stereo not drawn)	-13.6%	.	.	-1.2%	.
Cc1ccc(-c2cnc3cc(C)nn3c2)cc1	12.6µM*	-26.9%	0.708µM*	2.13µM*	0.447µM*
Cc1oc2ccc(O)c(CN(C)Cc3ccccc3)c2c1C(=O)Nc1cccc(C(F)(F)F)c1	-91.2%	.	.	4.6%	.
O=[N+]([O-])c1cccc(-c2cc3ccccc3[nH]2)c1	.	.	?	-12.0%	26.6%
CC(C)Oc1ccc(C(=O)/C=C2/C(=O)Nc3ccccc32)cc1	.	.	0.8%	5.36µM*	6.1%
CCOC(=O)C(=CNc1ccc2c(c1)CCN2C(C)=O)C(=O)OCC	.	.	17.1%	12µM*	27.6%
O=C(Nc1nc2ccsc2c(=O)s1)c1ccco1	.	.	?	15.1µM*	?
Cc1cccc(NC(=O)/C(C#N)=C/c2ccc(F)cc2)n1	.	.	1.5%	5.36µM*	0.4%
Nc1c(Cl)c(Cl)nc(C(=O)N/N=C/c2ccco2)c1Cl	.	.	23.6%	-2.8%	3.3%
Nc1nc2sc3c(c2c(=O)s1)CCCC3	?	-1.1%	29.2%	10.7µM*	?
CCOc1ccc(C(=O)Nc2ccc(Cl)cn2)cc1Cl	?	0.9%	2.51µM*	4.78µM*	2.51µM*
C=C1CC[C@H](O)C/C1=C/C=C1\CCC[C@]2(C)[C@@H]([C@H](C)CC[C@@H](O)C(C)(C)O)CC[C@@H]12	9.8%	0.0%	.	.	.
CCOC(=O)CC1COCCN1C(=O)c1ccc2oc(Cc3ccccc3)nc2c1 (stereo not drawn)	.	.	?	12µM*	3.16µM*
CCS(=O)(=O)N1Cc2ccccc2CC1C(=O)Nc1ccc(C)cc1 (stereo not drawn)	8.7%	-3.5%	0.2%	?	11.8%
CCOC(=O)C1(Cc2cccc(OC)c2)CCN(Cc2cccnc2)CC1	.	-6.0%	-1.9%	5.36µM*	14.2%
C=CCn1c(SCC(N)=O)nc2sc3c(c2c1=O)CCC3	.	.	-2.1%	1.1%	-2.4%
COc1cccc(NC(=O)C2CCN(c3nc4ccccc4nc3C(F)(F)F)CC2)c1	.	.	.	-0.9%	.
Cc1ccc(NC(=O)C(=O)Nc2ccc(C)cn2)nc1	22.4%	8.9%	27.1%	-14.6%	?
COc1ccc2oc(C(=O)Nc3nccs3)c(C)c2c1	.	.	1.12µM*	0.536µM*	1.12µM*
Cc1nnc(SCC(=O)Nc2ccc(O)cc2)c2ccccc12	.	.	-1.8%	-11.8%	1.2%
CCSC1=N/C(=C\c2ccc3c(c2)OCO3)C(=O)S1	.	4.6%	-0.7%	-19.0%	1.2%
O=C(/C=C\Nc1cccc(F)c1)c1cccs1	6.31µM*	-23.3%	3.98µM*	0.849µM*	3.98µM*
CC(=O)N1N=C(c2cccnc2)OC1c1ccc(C(C)C)cc1 (stereo not drawn)	10.4%	7.1%	-2.0%	?	-8.2%
CSc1nc(N)nc(-c2cccs2)c1C#N	-11.2%	-0.3%	0.6%	?	1.2%
SMILES	SMN2 splice enh	KinaseGlo FLuc	NPC1 prom act	FLuc counter	Rab9 promoter act
O=C(Nc1ccc2[nH]ccc2c1)c1ccccc1	.	.	0.562µM*	3.38µM*	1.41µM*
CCCCC(NC(=O)Cc1c(C)c2cc3c4c(oc3cc2oc1=O)CCCC4)C(=O)O (stereo not drawn)	.	.	-1.3%	19µM*	5.6%
CCOC(=O)c1sc(-c2ccc(C(F)(F)F)cc2)nc1O	.	.	1.4%	?	-2.0%
O=C(Nc1ccc(Cl)cc1)ON=C1CCCC1	-5.2%[1.84 µM]	-4.1%	15.7%	16.9µM*	3.55µM*
O=C(CSc1ncccc1-c1nc2ccccc2[nH]1)N1CCCCC1	4.7%	-4.8%	10.1%	16.9µM*	12.0%
O=C(Nc1nc2ccsc2c(=O)s1)C1CCC1	.	.	?	19µM*	?
O=[N+]([O-])c1nn(-c2ccc3c(c2)OCCO3)n(O)c1=NCc1ccc(F)cc1Cl	3.55µM*	2.0%	?	?	2.82µM*
Cc1nn(-c2ccccc2)c(C)c1/C=N/NC(=O)c1cccs1	17.8µM*	0.7%	?	8.49µM*	?
Cc1cc(C)c(O)c(-c2cc(C(=O)Nc3cccnc3)[nH]n2)c1	.	.	19.3%	19µM*	25.3%
Cc1cccc(NC(=O)c2cc(NC(=O)c3ccco3)ccc2Cl)n1	-16.2%	0.1%	-1.4%	?	-4.7%
CC(C)Cc1nnc(NC(=O)Nc2ccccc2)s1	11.2µM*	-0.9%	?	16.9µM*	3.16µM*
Cn1cccc1C(=O)NCCc1ccccc1	.	.	0.398µM*	4.78µM*	0.501µM*
COc1ccccc1-c1nnc(SCC(=O)Nc2ccc(N3CCOCC3)cc2)n1C	.	.	8.0%	19µM*	14.0%
Cc1ccn2cc(CSc3ccccc3)nc2c1	12.6µM*	-8.5%	1.26µM*	4.78µM*	1.41µM*
COc1ccc(OC)c(NC(=O)N2CCN(Cc3nc4ccc(C)cc4o3)CC2)c1	.	.	.	-1.7%	.
CC(C)(C)CC(=O)Nc1nnc(CCc2ccccc2)s1	.	.	3.16µM*	?	3.16µM*
Cn1cccc1C(=O)N1CCC2(CC1)CCN(c1cccc(-c3ccccc3)c1)CC2	-53.5%	-7.4%	.	.	.
COc1cccc2oc3ccc(C#CC4(N)CCCCC4)cc3c(=O)c12	.	.	?	6.01µM*	?
CCc1sc(C(=O)Nc2ccc(NC(C)=O)cc2)cc1C	6.3%	1.4%	10.9%	-17.7%	23.1%
COc1ccc(N(Cc2nnc3n2CCCCC3)C(=O)Nc2cccc(C)c2)cc1Cl	.	.	.	1.2%	.
O=C(Nc1ccc2[nH]c(=S)sc2c1)Nc1ccccc1F	.	.	0.112µM*	21.3µM*	0.126µM*
COc1ccc(NC(=S)NC(=O)/C=C/c2ccccc2)cc1	.	.	0.5%	6.6%	11.3%
Cc1ccc(-c2cc(C(=O)N3CCCc4ccccc43)c3ccccc3n2)cc1	-17.5%	-11.4%	9.0%	3.38µM*	0.5%
CCn1c(CNC(=O)C23CC4CC(CC(C4)C2)C3)nnc1SCC(=O)Nc1ccc(C)cc1	-4.0%	.	.	-10.5%	.
Cc1c(C(=O)O)c(O)cc2c1C(=O)c1c(O)c([C@H]3O[C@H](CO)[C@@H](O)[C@H](O)[C@H]3O)c(O)c(O)c1C2=O	-59.5%	12.6µM*!	.	.	.
O=C(Nc1ccc2c(c1)C(=O)OC2)c1ccc(C(F)(F)F)cc1	.	.	8.6%	4.2%	9.4%
CCN(CC)S(=O)(=O)c1ccc(Nc2ccc(-c3ccc4c(c3)OCCO4)nn2)cc1	-13.5%	-4.3%	-6.4%	10.7µM*	17.6%
Cc1cc2ncc(-c3ccc(Cl)cc3)cn2n1	11.2µM*	-12.9%	3.55µM*	2.69µM*	1.41µM*
O=c1[nH]c(=O)n(C2CCCO2)cc1Br (stereo not drawn)	35.5µM*	-0.9%	2.0%	3.7%	-4.2%
Nc1ccc2c(c1)C(=O)N(c1cccc3ccccc13)C2=O	.	.	1.6%	-8.5%	11.9%
